Drawing on PubChem BioAssay (NCI), this text covers growth for 6 molecules.

Some test systems named below: NCI-H226 lung; NCI-H322M lung; HOP-62 NSCLC; NCI-H460 lung; HOP-92 NSCLC; NCI-H522 lung; A549/ATCC NSCLC; 786-0 renal; COLO 205 colon; DU-145 prostate; K-562 leukemia; MALME-3M melanoma; MDA-MB-231 breast; RXF 393 renal; SF-268 CNS; SF-295 CNS; SF-539 CNS; UACC-257 melanoma; M14 melanoma.
Common to all, as to assay: NCI-60 one-dose screen, 48 h (100 = growth as untreated, 0 = no growth, -100 = all killed)
Conditions in all cases: 10 µM unless noted

Several values for one entry are separate records, joined by “and”; a condition that tells them apart may be missing. Equal entries are not always repeated. About 83,000 compounds went through this panel and 20% of them were active in at least one assay; those are over-represented in the sample as a whole.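 96-well plates, one dose, 48 hours. Percent growth reported; active if below 10.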 A number with no mark means an inactive call. Activity calls are given as the source filed them.

With `OC(CC(c1ccccc1)c1cccc2ccccc12)(c1ccccc1)c1ccccc1` (stereo not drawn), the growth in the test on NCI-H226 lung is 77.9% and 79.1%; in the test with NCI-H322M lung, 97.5% and 105%; with HOP-62 NSCLC it was 94.6% and 97%; in the test with NCI-H460 lung, 89.2% and 91.4%; with HOP-92 NSCLC it was 49.5% and 58.4%; in the test on NCI-H522 lung, 47.9% and 62.7%. In addition, the growth in the test with A549/ATCC NSCLC was 73.7% and 79.1%; in the test with 786-0 renal, 85.7% and 79.7%; in the test on COLO 205 colon, 90.3% and 92.4%; with DU-145 prostate it was 108% and 103%; with K-562 leukemia it was 92.9% and 67.2%; in the test on MALME-3M melanoma, 101% and 104%. For the same molecule, the growth with MDA-MB-231 breast was 69.4% and 71.2%; in the test on RXF 393 renal it was 92.7% and 86.7%; in the test on SF-268 CNS, 84.9% and 89.4%; in the test with SF-295 CNS, 80% and 81.3%; in the test with SF-539 CNS, 94.4% and 93.3%; with UACC-257 melanoma it was 62.8% and 85.3%. Besides, the growth in the test with M14 melanoma is 72.1% and 77.2%.

Take `CC1CCC(=O)N1c1ccc(N)cc1` (stereo not drawn): the growth was 100% in the test on NCI-H226 lung; 96.4% in the test on NCI-H322M lung; 86.3% with HOP-62 NSCLC; 106% with NCI-H460 lung; 107% in the test on HOP-92 NSCLC; 85.2% in the test with NCI-H522 lung. Moreover, the growth in the test with A549/ATCC NSCLC was 89.1%; with 786-0 renal it was 106%; in the test with COLO 205 colon it was 104%; with DU-145 prostate, 105%; in the test on K-562 leukemia it was 99.9%; in the test with MALME-3M melanoma, 105%. The growth with MDA-MB-231 breast is 101%; with RXF 393 renal it was 112%; in the test with SF-268 CNS it was 103%; in the test with SF-295 CNS, 102%; with SF-539 CNS, 99.8%; in the test on UACC-257 melanoma, 88.7%. Besides, the growth in the test with M14 melanoma is 104%.

Consider `O=C1c2cccnc2-c2ncccc21`, for which the growth with NCI-H226 lung was 90% [100 µM]; in the test with NCI-H322M lung, 101% [100 µM]; with HOP-62 NSCLC it was 96.9% [100 µM]; with NCI-H460 lung it was 111% [100 µM]; with HOP-92 NSCLC it was 96.7% [100 µM]; in the test on NCI-H522 lung, 104% [100 µM]. Also, the growth in the test on A549/ATCC NSCLC was 97.7% [100 µM]; with 786-0 renal it was 93.1% [100 µM]; with COLO 205 colon it was 123% [100 µM]; in the test with DU-145 prostate, 112% [100 µM]; in the test with K-562 leukemia, 115% [100 µM]; with MALME-3M melanoma, 103% [100 µM]. In addition, the growth with MDA-MB-231 breast is 118% [100 µM]; in the test with RXF 393 renal it was 109% [100 µM]; in the test on SF-268 CNS, 106% [100 µM]; in the test with SF-295 CNS, 103% [100 µM]; with SF-539 CNS, 104% [100 µM]; in the test with UACC-257 melanoma, 98% [100 µM]. In the test with M14 melanoma, the growth is 104% [100 µM].

As for `O=C(O)c1c2c(nc3ccccc13)Cc1ccccc1-2`, the growth in the test on NCI-H226 lung is 115% and 95%; in the test on NCI-H322M lung it was 119% and 87.4%; in the test with HOP-62 NSCLC, 118% and 88.9%; with NCI-H460 lung, 105% and 102%; in the test on HOP-92 NSCLC, 92.3% and 96.5%; in the test on NCI-H522 lung, 113% and 104%. Further, the growth with A549/ATCC NSCLC was 97.9% and 107%; with 786-0 renal, 108% and 101%; with COLO 205 colon it was 109% and 107%; with DU-145 prostate, 108% and 94.4%; in the test on K-562 leukemia it was 115% and 99.1%; in the test with MALME-3M melanoma, 105% and 86.8%. The growth with MDA-MB-231 breast was 107% and 102%; with RXF 393 renal, 182% and 114%; with SF-268 CNS, 95.4% and 86.9%; in the test on SF-295 CNS, 104% and 81.9%; with SF-539 CNS, 116% and 91.4%; in the test with UACC-257 melanoma, 85.8% and 103%. Also, the growth in the test on M14 melanoma is 91.5% and 96%.

`Cc1c(Cl)c(C)c(Cc2c(C)c(Cl)c(C)c(Cl)c2O)c(O)c1Cl`: the growth in the test on NCI-H226 lung was 15.7%; with HOP-62 NSCLC, 15.8%; with NCI-H460 lung, 5.16% (active); with HOP-92 NSCLC it was -20% (active); in the test on NCI-H522 lung it was 7.1% (active); in the test with A549/ATCC NSCLC it was 14.4%. Further, the growth was 49% in the test on 786-0 renal; 79.4% in the test with COLO 205 colon; 30.2% in the test on DU-145 prostate; 20.1% in the test with K-562 leukemia; -3.69% (active) in the test with MALME-3M melanoma; 2.41% (active) with MDA-MB-231 breast. The growth with RXF 393 renal is 4.04% (active); with SF-268 CNS it was 19.6%; in the test on SF-295 CNS it was 0.164% (active); in the test on SF-539 CNS, 15.7%; in the test with UACC-257 melanoma, -0.631% (active); in the test on M14 melanoma it was 22.6%.

Take `Cc1cc(Cl)nc(Nc2ccccc2)n1`: the growth is 91.2% with NCI-H226 lung; 92% in the test on NCI-H322M lung; 62.9% in the test on HOP-62 NSCLC; 103% in the test with NCI-H460 lung; 91.2% with HOP-92 NSCLC; 91% with NCI-H522 lung. In addition, the growth is 104% in the test with A549/ATCC NSCLC; 93.8% in the test with 786-0 renal; 114% with COLO 205 colon; 107% in the test on DU-145 prostate; 79.9% in the test on K-562 leukemia; 101% in the test with MALME-3M melanoma. For the same molecule, the growth is 105% in the test on MDA-MB-231 breast; 96.3% in the test with RXF 393 renal; 99.1% in the test on SF-268 CNS; 91.8% with SF-295 CNS; 96.6% in the test with SF-539 CNS; 106% in the test with UACC-257 melanoma. Moreover, the growth in the test on M14 melanoma is 97.6%.
